PfM18AAP inh-1 = PfM18AAP inhibitors, malaria aminopeptidase, primary screen, biochemical, QFRET, recombinant enzyme; M18 aspartyl aminopeptidase (Plasmodium falciparum 3D7); H-Glu-NHMec fluorogenic cleavage; inhibition, % at 7.35 µM; hit rate 1.2% among 290,000;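 active means inhibition above the campaign mean inhibition over all tested compounds plus 3 SD, cut at about 28% in these data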;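 further: 0% = plate median of test compound wells and 100% = 2 mM ZnCl2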
PHOSPHO1 block = PubChem AID 1565; recombinant PHOSPHO1, absorbance phosphatase assay; inhibition, % at 13.3 µM; hit rate 1.1% among 290,000; in the data active means inhibition above about 60%
Target sequence (Q8TCT1 whole entry, looked up): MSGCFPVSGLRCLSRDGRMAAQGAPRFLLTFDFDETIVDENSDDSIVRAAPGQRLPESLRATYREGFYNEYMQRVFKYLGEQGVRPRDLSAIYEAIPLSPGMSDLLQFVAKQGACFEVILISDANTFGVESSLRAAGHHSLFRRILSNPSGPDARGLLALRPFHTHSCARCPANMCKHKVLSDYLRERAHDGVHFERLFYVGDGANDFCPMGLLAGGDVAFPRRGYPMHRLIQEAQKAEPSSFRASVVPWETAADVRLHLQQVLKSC
H9c2 protect = cardioprotection against H2O2-induced cell death, primary screen, uHTS, H9c2 cells, ATPLite luminescence | H9c2 cardiomyocytes, H2O2 injury protection, 2 h | hit rate 0.63% among 360,000 | protection from H2O2 cell death, % at 20 µM | AID 588492, 2011;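 active means compounds giving at least 50% protection of heart cells from peroxide-induced death in the single-dose screen, raw or plate-pattern-corrected value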;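 further: 0% = DMSO wells with peroxide and 100% = DMSO wells without peroxide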
PfG6PD inh = PfG6PD enzyme inhibitors, primary screen, biochemical, fluorescence intensity, uHTS. PfGluPho enzyme, NADPH resazurin-diaphorase fluorescence. inhibition, % at 20 µM. hit rate 0.78% among 350,000;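 active means inhibition reaching at least a set limit at 20 µM in the primary screen, cut at about 59% in these data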;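 further: 0% = DMSO wells with substrate and 100% = DMSO wells lacking glucose-6-phosphate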
ALR inh = inhibitors of human ALR sulfhydryl oxidase, primary screen, biochemical, H2O2 detection, HRP-luminol luminescence, single point. purified ALR, DTT oxidation. inhibition, % (test concentration not listed). hit rate 3.8% among 290,000;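 active means mean replicate inhibition above about 79%, with every replicate also reaching it, limit read from the data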
Target sequence (P55789 whole entry, looked up): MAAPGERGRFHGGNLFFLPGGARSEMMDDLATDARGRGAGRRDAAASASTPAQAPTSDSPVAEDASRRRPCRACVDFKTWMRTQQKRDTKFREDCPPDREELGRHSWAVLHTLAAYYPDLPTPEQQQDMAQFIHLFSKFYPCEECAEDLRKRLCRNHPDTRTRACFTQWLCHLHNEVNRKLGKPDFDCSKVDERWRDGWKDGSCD
PfM18AAP inh-2 = PfM18AAP inhibitors, malaria aminopeptidase, confirmation, biochemical, QFRET, recombinant enzyme, triplicate. shares compounds with PfM18AAP inh-1. H-Glu-NHMec fluorogenic cleavage. inhibition, % at 7.35 µM. hit rate 28% among 2,400;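 active means mean inhibition over replicate wells above the hit cutoff set for the earlier primary screen, cut at about 29% in these data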;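 further: 0% = median of test compound wells and 100% = 2 mM ZnCl2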
CTSL1 counter = cathepsin L1 inhibitors, retest, confirmation, counter-screen for PFM18AAP inhibitor project, biochemical, QFRET, triplicate; shares compounds with PfM18AAP inh-1; purified cathepsin L1, Z-Leu-Arg-MCA fluorescence; AID 2178, 2009; inhibition, % at 5.96 µM; 2,400 tested, under 10 active;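 active means average inhibition across replicates above the hit cutoff set in the earlier primary screen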;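 further: 0% = median of test compound wells and 100% = Z-Phe-Ala-diazomethylketone 1 µM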
Active calls of the source: *. Hits are enriched below; roughly 5.6% of the tested compounds scored in any of these assays.

What do the screens show for `CCc1ccc(N(C(=O)C(F)(F)F)C(C(=O)NC2CCCCC2)c2ccncc2)cc1` (stereo not given)?
PfM18AAP inh-1: 0; PHOSPHO1 block: 10; H9c2 protect: 1; PfG6PD inh: -5; ALR inh: -3

What do the screens show for `Cc1ccnc(Nc2nc(-c3ccc(O)c(O)c3)cs2)c1`?
PfM18AAP inh-1: 62*; PHOSPHO1 block: 14; H9c2 protect: 60*; PfG6PD inh: 32; ALR inh: 98*; PfM18AAP inh-2: 47*; CTSL1 counter: -1

Results for O=C(COC(=O)c1ccc(NC(=O)C2CC=CCC2C(=O)O)cc1)c1ccccc1 (stereo not given) ?
PfM18AAP inh-1: -5; PHOSPHO1 block: 18; H9c2 protect: -4; PfG6PD inh: -15; ALR inh: 1

How did O=c1cc(C(F)(F)F)nc(SCc2cccnc2)[nH]1 do in these assays?
PfM18AAP inh-1: 0; PHOSPHO1 block: 22; H9c2 protect: 3; PfG6PD inh: 7; ALR inh: -15

How did CC(C)(C)N(Cc1ccccc1)C(=O)CSc1nc2ccccc2c(=O)[nH]1 do in these assays?
PfM18AAP inh-1: 3; PHOSPHO1 block: -43; H9c2 protect: 31; PfG6PD inh: -23; ALR inh: -4

How did O=C(COc1ccc2ccccc2c1)N[C@@H](C(=O)O)c1ccc(O)cc1 do in these assays?
PfM18AAP inh-1: 4; PHOSPHO1 block: -11; H9c2 protect: 1; PfG6PD inh: -9

Results for CC(=O)c1cccc(NC(=O)COC(=O)CCC(=O)c2ccc(F)cc2)c1 ?
H9c2 protect: 2; PfG6PD inh: 7; ALR inh: -3

Results for COc1cccc(-c2nc(CS(=O)(=O)CC(=O)NCCCc3ccccc3)c(C)o2)c1 ?
PfM18AAP inh-1: -4; PHOSPHO1 block: -4; H9c2 protect: -2; PfG6PD inh: -1; ALR inh: -4

What do the screens show for `CC(=O)c1ccc(OC(=O)CCc2nc3ccccc3s2)cc1`?
PfM18AAP inh-1: 39*; PHOSPHO1 block: 2; H9c2 protect: -3; PfG6PD inh: 48; ALR inh: 93*; PfM18AAP inh-2: 8; CTSL1 counter: -43

How did CSc1ccc(/C=N/NC(=O)c2ccc(-n3cnnn3)cc2)cc1 do in these assays?
H9c2 protect: 5; PfG6PD inh: 4; ALR inh: -1

Results for Cc1cc(/C=C2\Sc3ccccc3N2C)cc(C)[n+]1CC1CCCO1 (stereo not given) ?
PfM18AAP inh-1: 50*; PHOSPHO1 block: -13; H9c2 protect: -22; PfG6PD inh: 13; PfM18AAP inh-2: -41; CTSL1 counter: 3

What do the screens show for `CCN(CC)c1ccc(/C=N/n2c(=S)[nH]nc(C)c2=O)cc1`?
PfM18AAP inh-1: 35*; PHOSPHO1 block: 42; H9c2 protect: -3; PfG6PD inh: 13; ALR inh: -8; PfM18AAP inh-2: -38; CTSL1 counter: 2

Results for Fc1ccc(-c2nc3ccc(Br)cn3c2Cc2ccccc2C(F)(F)F)cc1 ?
H9c2 protect: 0

How did O=c1c2ccccc2on1-c1ccccc1 do in these assays?
H9c2 protect: 0; PfG6PD inh: 10

What do the screens show for `O=C(NC(=S)Nn1cnnc1)c1ccccc1Cl`?
PfM18AAP inh-1: 83*; PHOSPHO1 block: -19; H9c2 protect: 0; PfG6PD inh: 8; PfM18AAP inh-2: 52*; CTSL1 counter: -7

What do the screens show for `COc1ccc(NCC(O)Cn2c(C)c(C)c3ccccc32)cc1` (stereo not given)?
PfM18AAP inh-1: 9; PHOSPHO1 block: 37; H9c2 protect: -9; PfG6PD inh: 27

What do the screens show for `O=C(O)C1Sc2[nH]c(=O)sc2C2c3ccc(O)cc3OC(=O)C12` (stereo not given)?
PfM18AAP inh-1: 38*; PHOSPHO1 block: -48; H9c2 protect: 4; PfG6PD inh: -6; ALR inh: 68; PfM18AAP inh-2: 5; CTSL1 counter: -7

Results for Cc1ccc(/C=N/n2c(-c3ccc(Cl)cc3)n[nH]c2=S)o1 ?
PfM18AAP inh-1: 32*; PHOSPHO1 block: 12; H9c2 protect: -3; PfG6PD inh: 22; ALR inh: 7; PfM18AAP inh-2: -24; CTSL1 counter: 3

Results for COc1cc(NC(=O)NNC(=O)c2cc3occc3n2C)cc(OC)c1OC ?
PfM18AAP inh-1: 60*; PHOSPHO1 block: 28; H9c2 protect: -4; PfG6PD inh: 11; ALR inh: 43; PfM18AAP inh-2: 30*; CTSL1 counter: -1

Results for O=C(Nc1ccc(C(=O)O)cc1)/C(=C\c1ccco1)NC(=O)c1ccc(Br)cc1 ?
H9c2 protect: 3; PfG6PD inh: -17

How did COc1ccc(Cn2c(CCC(=O)NCCC(C)C)nc3ncccc3c2=O)cc1 do in these assays?
PfM18AAP inh-1: 5; PHOSPHO1 block: 11; H9c2 protect: 14; PfG6PD inh: 10; ALR inh: -2

What do the screens show for `CN(/N=C\c1ccc(O)c(O)c1)c1nc(-c2ccccc2)cc(-c2ccccc2)n1`?
PfM18AAP inh-1: 50*; PHOSPHO1 block: 2; H9c2 protect: 0; PfG6PD inh: -15; ALR inh: 51; PfM18AAP inh-2: 24; CTSL1 counter: -3

Results for COc1ccc(N2CCN(C(=O)C(Cc3ccccc3)NC(=O)c3ccccc3)CC2)cc1 (stereo not given) ?
H9c2 protect: 10; PfG6PD inh: 15

Results for O=[N+]([O-])c1cccc(-c2cn(-c3ccccc3)c(=S)[nH]2)c1 ?
PfM18AAP inh-1: 50*; PHOSPHO1 block: 1; H9c2 protect: -8; PfG6PD inh: 52; ALR inh: 2; PfM18AAP inh-2: 50*; CTSL1 counter: -4

How did O=C(O)c1ccc(-c2cccc([N+](=O)[O-])c2)o1 do in these assays?
PfM18AAP inh-1: 2; PHOSPHO1 block: 16; H9c2 protect: 4; PfG6PD inh: 1

Results for COc1ccc(O)c(/C=N/c2sc(C)c(C)c2C#N)c1 ?
PfM18AAP inh-1: 42*; PHOSPHO1 block: -52; H9c2 protect: 19; PfG6PD inh: 43; ALR inh: 8; PfM18AAP inh-2: -23; CTSL1 counter: -1

What do the screens show for `CCOC(=O)c1[nH]c2ccc(F)cc2c1NC(=O)c1ccccc1C(=O)O`?
PfM18AAP inh-1: 33*; PHOSPHO1 block: 5; H9c2 protect: 2; PfG6PD inh: 16; ALR inh: 66; PfM18AAP inh-2: -34; CTSL1 counter: 3

Results for CC(=O)/C(=N\Nc1ccc(C)cc1)N1CCOCC1 ?
PfM18AAP inh-1: 55*; PHOSPHO1 block: 65*; H9c2 protect: -5; PfG6PD inh: -3; ALR inh: 99*; PfM18AAP inh-2: -46; CTSL1 counter: 6

How did O=C(NNc1cccc(Cl)n1)Nc1ccccc1F do in these assays?
PfM18AAP inh-1: 53*; PHOSPHO1 block: 4; H9c2 protect: 2; PfG6PD inh: 24; ALR inh: 15; PfM18AAP inh-2: 41*; CTSL1 counter: 0
